From PubChem BioAssay
Rows were chosen to be rich in hits. Some 4.8% of all compounds tested hit in one or more screens of this group.
SUMO Mot1 rescue = inhibitors of SUMOylation pathway: yeast Mot1-301 growth rescue; S. cerevisiae Mot1-301 growth rescue, ATP luminescence, 38.5C; percent above DMSO median, 100 means doubled; growth rescue, % at 18.8 µM; AID 2716; actives 1% (n = 320,000);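 active = every valid replicate shows activation above 250% relative to neutral control wells; inactive = the rest, any valid replicate at or below 250%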;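 note: OY570 slx delta 5 strain wells were the positive control but not used for scaling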
HIF act = HIF pathway transcriptional activation; activation, % at 7.5 µM (by protocol); actives 0.32% (n = 300,000); AID 1910; U2OS HRE-luciferase reporter, luminescence; normalized: DMSO 0%, desferrioxamine 100%;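 active = mean activation of at least 10% of the iron chelator positive control signal, with at least half of replicates also reaching 10%; inconclusive = mean and replicate majority disagree about reaching 10%; inactive = mean and most replicates under 10%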
AI-2 QS modul = modulators of Vibrio harveyi AI-2 quorum sensing system. AID 2094. actives 0.4% (n = 300,000). activity change, % at 7.5 µM. Vibrio harveyi JMH597 AI-2 luminescence/OD600 ratio, 9 h; active compounds read low; strain lacks LuxN and CqsS sensors; 0 = neutral-control median; in the data active = activity change below about -75%, passing the limit was not always enough; inconclusive = no clear call, values can overlap the other calls;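 note: luminescence divided by OD600 gain over 9 h not by final OD600 alone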
ALR inh = inhibitors of human sulfhydryl oxidase ALR. P55789. purified ALR, DTT oxidation, H2O2 HRP-luminol luminescence. inhibition, % (no concentration beside the values). actives 3.8% (n = 290,000). AID 485317;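 active = mean replicate inhibition above about 79%, with every replicate also reaching it, limit read from the data; inconclusive = only one of the two criteria met; inactive = mean below limit and not every replicate reaching it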
Target sequence (P55789 whole entry, looked up): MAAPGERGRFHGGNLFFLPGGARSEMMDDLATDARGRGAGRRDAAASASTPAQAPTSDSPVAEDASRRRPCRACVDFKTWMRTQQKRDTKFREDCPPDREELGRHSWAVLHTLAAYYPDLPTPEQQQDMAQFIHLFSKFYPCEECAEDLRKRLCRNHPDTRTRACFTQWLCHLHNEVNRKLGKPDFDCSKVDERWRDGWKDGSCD
An asterisk follows results filed as active; ? = inconclusive; . = no result given.

SMILES	SUMO Mot1 rescue	HIF act	AI-2 QS modul	ALR inh
CC(=O)Nc1nnc(S(=O)(=O)N2CCN(c3ccc(Cl)cc3[N+](=O)[O-])CC2)s1	-17	0	3	4
COc1ccc(C(=O)CCN2CCCC(C)C2)cc1 (stereo unspecified)	-4	1	-5	8
COc1cc([N+](=O)[O-])ccc1-c1ccc(C(=O)Nc2ccc(NC(C)=O)cc2)o1	2	0	25	98*
O=S(=O)(O)c1ccc(N2N=C(c3ccccc3)CC2c2ccccc2)cc1 (stereo unspecified)	2	0	19	99*
O=C(Nc1ccccc1C(=O)Nc1ccccc1C(=O)O)c1ccccc1	33	3	-4	97*
CC(=O)c1cccc(N(C(=O)c2ccccn2)C(C(=O)NC2CCCCC2)c2ccccc2)c1 (stereo unspecified)	-21	39*	14	-1
Oc1[nH]c2ccccc2c1N=Nc1nc2ccccc2s1	26	-1	6	88*
Clc1ccc(N=c2ssnc2Cl)cc1	340*	-1	28	36
CCOc1ccc(Nc2nc(Cc3nnc(SCC(=O)O)o3)cs2)cc1	1	0	7	87*
O=c1ccc2ccc(OCCOc3cccc(Cl)c3)cc2o1	7	1	?	0
NC(=O)c1[nH]cnc1N	11	0	28	-1
CCOC(=O)c1c(C)c(C(=O)Nc2ccc(N(C)C)cc2)c(C)n1CC	-4	5	13	99*
CCCCCCSc1ccc([C@H]2N[C@@](C)(C(=O)OC)[C@H]3C(=O)N(CC)C(=O)[C@@H]23)cc1	-18	0	28	2
Cc1oc(-c2ccc(Cl)cc2)nc1CSCC(=O)NCCCN1CCOCC1	-9	0	18	99*
CCN(CC)c1ccc(/C=N\NC(N)=O)cc1	-7	0	10	99*
COc1ccc(Nc2nc(-c3cccs3)nc3ccccc23)cc1S(=O)(=O)N1CCOCC1	8	0	18	-9
COc1ccc(Nc2cccccc2=O)cc1	13	2	18	97*
Clc1ccc2c(N/N=C/c3cccc(Br)c3)ccnc2c1	24	-5	26	-14
CN(CCO)c1ccc(C=NNc2ccc([N+](=O)[O-])cc2S(=O)(=O)Nc2ccccc2C(=O)O)cc1	-21	.	.	99*
CC(=O)NC(c1ccc2ccccc2c1)c1ccc2cccnc2c1O (stereo unspecified)	-6	90*	0	-8
N#Cc1ccccc1CSCCNC(=O)Cc1c(F)cccc1Cl	162	0	22	-26
CCCn1cnc2cc(NCc3cccc(OC)c3O)ccc21	5	1	14	85*
Cc1cc(C)c(S(=O)(=O)NCCCn2ccnc2)cc1C	16	1	0	1
CCNc1nc(NCC)n2c(SCC(=O)O)nnc2n1	4	0	23	-20
C/C(=N\NC(=O)Cc1ccc(F)cc1)c1ccc(O)cc1	23	0	6	99*
SMILES	SUMO Mot1 rescue	HIF act	AI-2 QS modul	ALR inh
O=S(=O)(c1ccccc1)N1N=C(c2ccccc2)CC1c1ccccc1F (stereo unspecified)	2	0	15	-3
c1csc(-c2nc(NCC3CCCO3)c3ccccc3n2)c1 (stereo unspecified)	-6	0	12	.
COc1ccc(-n2c(SCC(=O)Nc3nccs3)nc3sc4c(c3c2=O)CCN(C)C4)cc1	-3	0	10	99*
COc1ccc2sc(-c3ccc(SC)cc3)c(/C=C/c3ccc(OC)c(OC)c3)c2c1	1	.	.	0
Nc1ccc(-c2nc3cc(N)ccc3n2CCO)cc1	-16	-1	22	98*
O=C(NNc1nc2cc3c(cc2s1)OCCO3)c1ccc(F)cc1	1	1	-90*	31
CCCCC[C@@H]1C=C(C(=O)O)[C@H](c2ccc(F)cc2)N1S(=O)(=O)c1ccc(C)cc1	75	.	.	.
O=C(CC1CCCC1)N1CCCC(Nc2cccc(F)c2)C1 (stereo unspecified)	-19	1	12	92*
COc1ccccc1N1CCN(S(=O)(=O)c2ccc(F)cc2)CC1	-12	-1	30	39
COc1ccc(CNc2ccc(Br)cc2)cc1	.	4	-2	98*
COc1ccc(-c2cc(C(=O)NN)[nH]n2)cc1OC	0	5	18	98*
NS(=O)(=O)c1cccc(NC(=O)CSc2nc3ccccc3[nH]2)c1	9	0	40	-8
CC(=O)c1c[nH]c(C(=O)NC2CCCCCC2)c1	-6	0	2	-4
CC(OC(=O)CCN=C1NS(=O)(=O)c2ccccc21)C(=O)Nc1ccc(F)c(F)c1F (stereo unspecified)	11	-3	4	-3
COc1ccc(Cn2nnnc2C(c2cccs2)N2CCN(c3ccccc3)CC2)cc1 (stereo unspecified)	-3	0	14	5
O=C(O)c1ccccc1Nc1ccc([N+](=O)[O-])c2nonc12	173	0	8	-59
CCc1ccc(NC(=O)CSc2nc(=O)n(CCCN3CCOCC3)c3c2CCC3)cc1	1	1	3	98*
CCN(CC)c1ccc(C2C(C(=O)OCCOC(C)C)=C(C)NC3=C2C(=O)CCC3)cc1 (stereo unspecified)	-12	0	22	99*
COc1ccc(CC(=O)Nc2cc(S(=O)(=O)N3CCCC3)ccc2Cl)c(OC)c1	1	.	.	.
N#CC(C(=O)Nc1ccccc1)=C1Nc2ccccc2N1	-12	2	12	86*
O=C(NC(O)C(=O)c1ccccc1)c1cccs1 (stereo unspecified)	433	.	-3	91*
O=S(=O)(N/N=C\C=C\c1ccccc1)c1ccc(Br)cc1	54	0	-92*	13
O=C(CCOc1ccccc1)Nc1ccnn1C1CCN(CCc2ccccc2)CC1	77	0	33	-6
O=C(c1ccc([N+](=O)[O-])cc1)N1CCN(c2cccc3[nH]ccc23)CC1	-13	-1	8	99*
COc1cc(/C=C2\SC(=S)N(NS(=O)(=O)c3ccccc3)C2=O)ccc1O	356	0	57	.
SMILES	SUMO Mot1 rescue	HIF act	AI-2 QS modul	ALR inh
COc1ccc(C(C(=O)NC2CCCCC2)N(C(=O)CCl)c2cccc(Cl)c2)cc1 (stereo unspecified)	328*	-1	44	5
CC(NC(=O)c1cccc(S(=O)(=O)N2CCN(Cc3ccccc3)CC2)c1)c1ccc(Br)cc1 (stereo unspecified)	-7	1	10	-1
COc1cc(OC)c(OC)cc1/C=N/NC(=O)c1ccc(CSc2nc(C)cc(C)n2)cc1	-8	0	22	-2
Cc1cc(C)cc(N2C(=O)CC(Sc3nnnn3-c3ccccc3)C2=O)c1 (stereo unspecified)	292*	2	19	9
C=CCOC(=O)/C=C/C(=O)NC(N)=O	4	0	8	98*
COc1ccc(C(=O)OC(C)C(=O)NC(C)CCc2ccccc2)cc1OC (stereo unspecified)	206	0	1	0
CC(C)(C)NC(=O)NC(=O)CSc1n[nH]c(-c2ccccc2Br)n1	-9	0	13	96*
CCCc1c(O)nc(SCC(=O)NCCc2ccc(OC)c(OC)c2)[nH]c1=O	2	0	11	98*
